# Among all 310,000 compounds or so, about 14,000 (4.5%) showed an effect of 50% or more. Effects have a minus sign here. Shown is part of a subset that was picked to be rich in strong results.
# Target: human ether-à-go-go-related gene (hERG) potassium channel (human, UniProt Q12809)
# Test: primary screen, population patch clamp on CHO cells stably expressing hERG; higher = less effect of the substance
# Protocol: Briefly, Chinese hamster ovary (CHO) cells stably expressing the hERG channel were dislodged from tissue culture flasks and dispensed into PPC plates. […] During the recording, background leak currents were estimated by a 100 ms step to -80 mV from an initial holding potential of -70 mV and subtracted from the subsequent current measurement. The campaign was conducted in two phases using slight differences in recording protocol. In the first phase, the initial voltage pulse used a 100 ms step to -30 mV from a holding potential of -70 mV, a 2 s conditioning step to +25 mV, and a 2 s test step to -30 mV. During the second phase of the screen, the potential during the conditioning step was raised to +45 mV. In both phases of the campaign, a secondary voltage pulse was applied using the same parameters as the second phase initial pulse. The initial and secondary pulses were applied in the absence of compound, and upon application of 1 μM and 10 μM test concentrations. […]
# 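Further: peak tail current of the secondary pulse compared with the same well before compound.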
# human ether-à-go-go-related gene (hERG) potassium channel, sequence (Q12809 whole entry, looked up): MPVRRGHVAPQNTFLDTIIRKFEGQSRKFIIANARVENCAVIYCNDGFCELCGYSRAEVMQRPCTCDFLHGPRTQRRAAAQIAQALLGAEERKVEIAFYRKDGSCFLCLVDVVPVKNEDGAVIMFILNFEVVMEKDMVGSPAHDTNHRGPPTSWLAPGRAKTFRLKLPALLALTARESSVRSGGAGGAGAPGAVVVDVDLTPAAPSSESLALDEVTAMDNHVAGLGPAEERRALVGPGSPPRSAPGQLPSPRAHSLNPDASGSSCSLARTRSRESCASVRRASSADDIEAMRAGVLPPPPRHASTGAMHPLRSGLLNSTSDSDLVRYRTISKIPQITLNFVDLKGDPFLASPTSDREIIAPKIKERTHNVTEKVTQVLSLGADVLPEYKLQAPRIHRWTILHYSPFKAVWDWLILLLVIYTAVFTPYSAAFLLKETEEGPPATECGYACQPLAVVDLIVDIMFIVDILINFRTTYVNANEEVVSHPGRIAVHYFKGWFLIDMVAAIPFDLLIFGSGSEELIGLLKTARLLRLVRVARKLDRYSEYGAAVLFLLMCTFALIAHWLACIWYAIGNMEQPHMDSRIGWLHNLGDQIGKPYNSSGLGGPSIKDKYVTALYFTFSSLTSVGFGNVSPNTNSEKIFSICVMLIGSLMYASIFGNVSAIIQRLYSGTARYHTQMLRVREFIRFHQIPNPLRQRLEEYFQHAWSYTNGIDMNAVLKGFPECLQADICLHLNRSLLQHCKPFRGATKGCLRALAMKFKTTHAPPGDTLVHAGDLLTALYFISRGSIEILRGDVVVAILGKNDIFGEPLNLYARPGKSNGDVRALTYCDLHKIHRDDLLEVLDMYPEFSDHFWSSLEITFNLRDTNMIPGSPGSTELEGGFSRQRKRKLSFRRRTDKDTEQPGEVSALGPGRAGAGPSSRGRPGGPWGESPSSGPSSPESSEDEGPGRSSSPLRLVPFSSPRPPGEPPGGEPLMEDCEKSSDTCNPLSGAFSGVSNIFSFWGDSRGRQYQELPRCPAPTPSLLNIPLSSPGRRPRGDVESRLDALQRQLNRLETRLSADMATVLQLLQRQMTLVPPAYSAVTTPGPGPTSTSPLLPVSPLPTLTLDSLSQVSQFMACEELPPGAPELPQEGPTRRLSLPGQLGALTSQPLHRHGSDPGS
row,SMILES,"hERG current change (%, negative = inhibition) at 10uM"
1,OCCN(Cc1ccccc1)Cc1ccc(F)c(F)c1,-14.9%
2,Cc1[nH]c(C)c(S(=O)(=O)N2CCN(c3cccc(Cl)c3)CC2)c1C(=O)N1CCCC1,-6.94%
3,COc1ccc(C(=O)OCC(=O)NCC2CCCO2)cc1[N+](=O)[O-] (stereo not shown),2.12%
4,CN(C)c1ccc(C(CNS(=O)(=O)c2ccc([N+](=O)[O-])cc2)N2CCCC2)cc1 (stereo not shown),-47.2%
5,O=C(c1ccccc1)N1CCN(c2ccc(NCc3ccc4c(c3)OCO4)cc2)CC1,-12.2%
6,CCOc1ccc(-n2cc(C(=O)N3CCN(C)CC3)c3cc(OC)c(OC)cc3c2=O)cc1,4.98%
7,COCCN=C1NN=C(c2ccc(C)c([N+](=O)[O-])c2)CS1,11.7%
8,Cc1ccc2nc(N3CCN(C)CC3)c(C#N)cc2c1,-42.3%
9,COCC(=O)Nc1nnc(Cc2ccc(OC)c(OC)c2)s1,-7.97%
10,C=CCNC(=O)/C(=C\c1cccc([N+](=O)[O-])c1)NC(=O)c1ccccc1,-53.4%
11,COc1ccccc1OCC(=O)N(Cc1nnc(-c2ccccc2Cl)o1)C1CC1,-44.2%
12,CCN(CC)CCC(c1ccc(N(C)C)cc1)c1c(OC)cc(OC)c2c(-c3ccccc3)cc(=O)oc12 (stereo not shown),-24.5%
13,COc1cc(-c2nc(CN3CCN(c4ncccn4)CC3)c(C)o2)ccc1F,-9.65%
14,CC1CCN(S(=O)(=O)c2ccc3c(c2)N(CC(=O)NCCCOC(C)C)C(=O)CO3)CC1,12.8%
15,C=CCOC(Cn1ccnc1)c1ccc(Cl)cc1Cl (stereo not shown),-29.6%
16,Cc1nn(CC(=O)N2CCN(Cc3ccccc3)CC2)c(=O)c2ccccc12,-2.85%
17,COc1ccc(S(=O)(=O)N2CCC(C)CC2)cc1N(C)S(=O)(=O)c1ccccc1,-2.12%
18,CN1C(C(=O)NCC2CC2)CC2Cn3c(nc4cc(Cl)c(Cl)cc43)C21 (stereo not shown),-34.3%
19,CCN(CC)CCN(C(=O)c1ccc([N+](=O)[O-])cc1)c1nc2ccc(OC)cc2s1.Cl,-49.7%
20,COCCn1c(SCC(=O)Nc2ccc(OC)cc2OC)nc2ccccc2c1=O,10.5%
21,CCOC(=O)NNc1ccccc1,6.88%
22,Cc1ccc(S(=O)(=O)N2CCOCC2)cc1NC(=O)c1cc(-c2ccccn2)nc2ccccc12,-46.7%
23,O=C(CCc1ccccc1)Nc1nccs1,14.9%

row,SMILES,"hERG current change (%, negative = inhibition) at 10uM"
1,Cc1cccc(C)c1NC(=O)COC(=O)c1cccnc1,4.43%
2,O=C(COc1ccc(Cl)cc1Br)N1CCN(S(=O)(=O)c2ccccc2)CC1,-9.19%
3,OCCNc1nc(Nc2ccc(Cl)cc2)nc(N2CCCC2)n1,-15.1%
4,CCOCCCNC(=O)CN1C(=O)COc2ccc(S(=O)(=O)N3CCC(C)CC3)cc21,6.25%
5,O=C(NCc1ccco1)C1CC(=O)N(c2ccc(Cl)cc2)C1 (stereo not shown),-6.16%
6,CC(C)(C)c1ccc(CN(Cc2ccccc2)C(c2ccccn2)c2nnnn2C(C)(C)C)cc1 (stereo not shown),2.44%
7,COC(=O)CN1C(=O)C2(OCCCO2)c2ccccc21,-7.31%
8,O=C(c1ccc(Cl)cc1)C1CCCN(Cc2cccc3cccnc23)C1 (stereo not shown),-75.9%
9,CCC(C)Cn1c(C(C)O)nc2ccccc21 (stereo not shown),0.00748%
10,CCCCN1C2CCCC1CC(NC(=O)c1cccc(Cl)c1)C2 (stereo not shown),-75.5%
11,O=C(NCC(=O)N(c1cnc2ccccc2c1)C(C(=O)NC1CCCC1)c1ccncc1)c1ccco1 (stereo not shown),8.74%
12,CCN(C(=O)Cn1cnc2cc([N+](=O)[O-])ccc2c1=O)C1CCS(=O)(=O)C1 (stereo not shown),1.53%
13,COc1cccc(C2c3[nH]c4ccccc4c3CCN2Cc2cccc(C)n2)c1 (stereo not shown),-26.6%
14,Fc1ccc(-c2csc(/C=C/c3ccc4c(c3)OCO4)n2)cc1,13.2%
15,CCOC(=O)c1ccccc1NC(=O)c1ccccc1NS(C)(=O)=O,-0.0503%
16,CCOc1cccc(CNCCc2c(C)[nH]c3ccc(OC(F)(F)F)cc23)c1O.O=C(O)C(=O)O,-51.9%
17,CCN1CCCC1CNC(=O)Cn1cc2c(n1)CCC(C)C2 (stereo not shown),5.4%
18,Cc1cccc(CN2C(=O)[C@@H]3Cc4c([nH]c5ccccc45)C(C)(C)N3C2=O)c1,-0.614%
19,Cc1cccc(-c2nsc(SCC(=O)NCc3ccco3)n2)c1,15%
20,Cc1cc(C)n(-c2nc(N(C)C)nc(N3CCOCC3)n2)n1,-6.78%
21,C=CC[N+]1(CC#Cc2ccccc2)CCCC1.[Br-],18.4%
22,COc1cccc(CN2CCN(C(=O)c3cc(-c4ccccn4)nc4ccc(Cl)cc34)CC2)c1,17.1%
23,NC(=O)CCC(=O)N1CCCC(C(=O)c2ccc(C(F)(F)F)cc2)C1 (stereo not shown),1%

row,SMILES,"hERG current change (%, negative = inhibition) at 10uM"
1,CCOC(=O)C1CCN(C(=O)COC(=O)c2oc3ccc(OC)cc3c2C)CC1,-55.6%
2,N#CCCn1cc(C(=O)Nc2ccc(F)cc2)c(-c2ccc([N+](=O)[O-])cc2)n1,-57.1%
3,C/C(=N\NC(=O)c1cc(-c2cccc([N+](=O)[O-])c2)n[nH]1)c1ccc(F)cc1,8.28%
4,COc1cc(-c2nn3c(COc4ccccc4)nnc3s2)cc(OC)c1OC,14.8%
5,Cc1ccc(C(O)(CNCc2ccccc2)c2ccccc2)cc1 (stereo not shown),-33.9%
6,Clc1ccc(C[n+]2cc(-c3ccccc3)n3c2CCC3)cc1.[Cl-],-33.5%
7,COc1ccc(C2=NS(=O)(=O)N(C)C(C(=O)NCc3ccc4c(c3)OCO4)=C2)cc1OC,-34.9%
8,Cc1cc(C)nc(-n2nc(C)cc2NC(=O)C(C)C)n1,16.9%
9,Cc1ccc2cc3cc(C(=O)NCCCN4CCCCCC4)oc3nc2c1,-50.6%
10,O=C(CCCN1C(=O)c2ccccc2C1=O)Nc1cccnc1,-2.46%
11,Cc1[nH]c2ccccc2c1C(=O)CN1CCN(C/C=C/c2ccccc2)CC1,-73.4%
12,COc1cc(Cl)c(CN2CCCC(CO)(Cc3ccccc3)C2)cc1OC (stereo not shown),-55.2%
13,O=C(Cn1nnc(-c2ccccc2NC(=O)c2ccccc2)n1)Nc1ccc2c(c1)OCCO2,1.49%
14,CN(C)CCn1c(=N)n(CC(O)c2ccc(Cl)c(Cl)c2)c2ccccc21.Cl (stereo not shown),-66.1%
15,COCCN1C(=O)C(=O)/C(=C(/O)c2ccc(S(=O)(=O)N3CCOCC3)cc2)C1c1ccc(O)cc1 (stereo not shown),3.78%
16,CCOC(=O)c1[nH]c2ccc(Br)cc2c1NC(=O)CCN1CCC(C(=O)OCC)CC1,-73.9%
17,CCOC(=O)C1CCN(C(=O)COc2ccc([N+](=O)[O-])cc2)CC1,-60.8%
18,COc1ccccc1CCN1CCCC(CN(C)Cc2ccc(OCCO)cc2)C1 (stereo not shown),-40.8%
19,COC(=O)[C@H]1[C@H]2C[C@@H]3c4[nH]c5cc(OC)ccc5c4CCN3C[C@H]2C[C@@H](OC(=O)c2cc(OC)c(OC)c(OC)c2)[C@@H]1OC,-12.4%
20,COc1ccccc1CC(=O)Nc1cccc(C(=O)Nc2nccs2)c1,-0.755%
21,CCCN(C(=O)CSc1nc2ccccc2n1CC)C1CCS(=O)(=O)C1 (stereo not shown),2.29%
22,O=C(NNC(=O)c1cccnc1)NC12CC3CC(CC(C3)C1)C2,-2.41%
23,Cc1ccc(CN2CCC(c3cc(-c4cccs4)n[nH]3)CC2)cc1,-82.1%

row,SMILES,"hERG current change (%, negative = inhibition) at 10uM"
1,Cn1c(=O)c2c(nc(SCC(=O)NCc3ccc4c(c3)OCO4)n2Cc2ccc(Cl)cc2)n(C)c1=O,-50.6%
2,CN(C)CCCN(C(=O)c1ccc(S(=O)(=O)N(C)Cc2ccccc2)cc1)c1nc2c(F)cccc2s1.Cl,-38.2%
3,CN(CC(=O)NC1CCCCC1)S(=O)(=O)c1ccc(Br)s1,20.1%
4,Cc1cc(=O)n(C2CCS(=O)(=O)C2)[nH]1 (stereo not shown),14.7%
5,O=C(NCC(c1cccs1)N1CCOCC1)c1cc(-c2ccccn2)nc2ccccc12 (stereo not shown),-23%
6,CCc1cc2cc(C)cc(C)c2nc1SCC(=O)N1CCN(C(=O)c2ccco2)CC1,-16.2%
7,O=C(NCC(c1ccco1)N1CCCC1)c1cn(Cc2ccccc2)nc1-c1ccccc1 (stereo not shown),-58.5%
8,O=C(Cc1ccccc1)Nc1ccc(N2CCOCC2)cc1N1CCOCC1,-0.646%
9,O=C(NCc1ccc2c(c1)OCO2)c1cc(-c2ccncc2)nc2ccccc12,-67%
10,O=C(CN1CC=C(c2ccccc2)CC1)Nc1cc(Cl)ccc1Cl,-12.8%
11,COc1ccc(OCCn2cncn2)cc1,12.6%
12,Cc1cc(S(=O)(=O)Nc2cccc(C(=O)O)c2)c(C)c(S(=O)(=O)c2ccc(Cl)cc2)c1,18.8%
13,Cc1nn(CC(=O)NCCCN2CCCCC2)c(=O)c2cc(-c3ccccc3)nn12,-49.4%
14,CCOC(=O)CC1(c2ccc(OC)c(OC)c2)C(=O)c2ccccc2C1=O,-1.97%
15,COc1cc(CN2CCN(C(c3ccccc3)c3ccccc3)CC2)cc(OC)c1OC.O=C(O)C(=O)O,-17.2%
16,COc1ccc(OC(C)C(=O)Nc2ccccc2F)cc1 (stereo not shown),13.1%
17,CCNS(=O)(=O)c1cc(-c2nnc(OC)c3ccccc23)ccc1C,-37.3%
18,CCOC(=O)C1(CCc2ccccc2)CCN(Cc2cnc(N(C)C)s2)CC1,-83%
19,Cc1c(C)c(C)c(CN2CCSCC2)c(C)c1C,18.4%
20,COc1cc(C)c(-c2nc(CN3C[C@@H]4C[C@@H](C3)c3cccc(=O)n3C4)c(C)o2)cc1C,-57.6%
21,S=C(NCCN1CCOCC1)Nc1ccc(Br)cc1,5.71%
22,O=C(c1ccccc1)c1cccc(NC(=O)C2CC2)c1,0.476%

# Reference: paper PMC4336329 (PLoS ONE, 2015)
